In the supplement of paper PMC7411054:
Structures can show the parent of a compound that is named as a salt.

Experiments:
Conditions in all cases: treatment time: 24 h
WPMY1-ACTB-RAB5A [1] = experiment: lowest phenotypically active concentration; higher = less potent
Method in brief: (§1)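 Cells from fifteen gene-edited reporter lines (A549, HepG2 and WPMY1) were treated for 24 h at 0.3, 1, 3 or 9 µM and imaged live, four wells per condition. Features were normalised per well to solvent control wells. A condition deviated if ≥3 of 4 wells passed the 95th percentile of control Euclidean distances and was reproducible if its median replicate Pearson correlation beat the 95th percentile of non-replicates; phenotypic activity needed both.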

A549-ACTB-RAB5A = experiment: phenotypically active (imaging signature differs from DMSO and reproducible) at any of 0.3-9 uM (binary (1 = active, 0 = inactive)); higher = active
Method in brief: as §1

A549-CANX-COX4 = experiment: as above
Method in brief: as §1

A549-GM130-SQSTM1 = experiment: as above
Method in brief: as §1

A549-TP53BP1-CLTA = experiment: as above
Method in brief: as §1

A549-TUBA1B-RELA = experiment: as above
Method in brief: as §1

HepG2-ACTB-RAB5A = experiment: as above
Method in brief: as §1

HepG2-CANX-COX4 = experiment: as above
Method in brief: as §1

HepG2-GM130-SQSTM1 [2] = experiment: as above
Method in brief: as §1

HepG2-TP53BP1-CLTA = experiment: as above
Method in brief: as §1

HepG2-TUBA1B-RELA [3] = experiment: as above
Method in brief: as §1

WPMY1-ACTB-RAB5A [4] = experiment: as above
Method in brief: as §1

WPMY1-CANX-COX4 = experiment: as above
Method in brief: as §1

WPMY1-GM130-SQSTM1 [5] = experiment: as above
Method in brief: as §1

WPMY1-TP53BP1-CLTA = experiment: as above
Method in brief: as §1

WPMY1-TUBA1B-RELA = experiment: as above
Method in brief: as §1

WPMY1-GM130-SQSTM1 [6] = experiment: lowest phenotypically active concentration; higher = less potent
Method in brief: as §1

HepG2-GM130-SQSTM1 [7] = experiment: as above
Method in brief: as §1

HepG2-TUBA1B-RELA [8] = experiment: as above
Method in brief: as §1

CCN1C(=O)NC(c2ccccc2)C1=O (stereo not drawn) [ethotoin]
inactive: phenotypically active (A549-ACTB-RAB5A) 0 | phenotypically active (A549-CANX-COX4) 0 | phenotypically active (A549-GM130-SQSTM1) 0 | phenotypically active (A549-TP53BP1-CLTA) 0 | phenotypically active (A549-TUBA1B-RELA) 0 | phenotypically active (HepG2-ACTB-RAB5A) 0 | phenotypically active (HepG2-CANX-COX4) 0 | phenotypically active (HepG2-GM130-SQSTM1 [2]) 0 | phenotypically active (HepG2-TP53BP1-CLTA) 0 | phenotypically active (HepG2-TUBA1B-RELA [3]) 0 | phenotypically active (WPMY1-GM130-SQSTM1 [5]) 0 | phenotypically active (WPMY1-TP53BP1-CLTA) 0 | phenotypically active (WPMY1-TUBA1B-RELA) 0
3 µM: lowest phenotypically active concentration (WPMY1-ACTB-RAB5A [1])
active: phenotypically active (WPMY1-ACTB-RAB5A [4]) 1 | phenotypically active (WPMY1-CANX-COX4) 1

O=C1CCc2ccc(OCCCCN3CCN(c4cccc(Cl)c4Cl)CC3)cc2N1 [aripiprazole]
active: phenotypically active (WPMY1-GM130-SQSTM1 [5]) 1
≤ 0.3 µM: lowest phenotypically active concentration (WPMY1-GM130-SQSTM1 [6])
inactive: phenotypically active (A549-ACTB-RAB5A) 0 | phenotypically active (A549-CANX-COX4) 0 | phenotypically active (A549-GM130-SQSTM1) 0 | phenotypically active (A549-TP53BP1-CLTA) 0 | phenotypically active (A549-TUBA1B-RELA) 0 | phenotypically active (HepG2-ACTB-RAB5A) 0 | phenotypically active (HepG2-CANX-COX4) 0 | phenotypically active (HepG2-GM130-SQSTM1 [2]) 0 | phenotypically active (HepG2-TP53BP1-CLTA) 0 | phenotypically active (HepG2-TUBA1B-RELA [3]) 0 | phenotypically active (WPMY1-ACTB-RAB5A [4]) 0 | phenotypically active (WPMY1-CANX-COX4) 0 | phenotypically active (WPMY1-TP53BP1-CLTA) 0 | phenotypically active (WPMY1-TUBA1B-RELA) 0

Cc1cccc(CCN2CCC(C(=O)c3ccc(NS(C)(=O)=O)cc3)CC2)n1
inactive: phenotypically active (A549-ACTB-RAB5A) 0 | phenotypically active (A549-CANX-COX4) 0 | phenotypically active (A549-GM130-SQSTM1) 0 | phenotypically active (A549-TP53BP1-CLTA) 0 | phenotypically active (A549-TUBA1B-RELA) 0 | phenotypically active (HepG2-ACTB-RAB5A) 0 | phenotypically active (HepG2-CANX-COX4) 0 | phenotypically active (HepG2-GM130-SQSTM1 [2]) 0 | phenotypically active (HepG2-TP53BP1-CLTA) 0 | phenotypically active (HepG2-TUBA1B-RELA [3]) 0 | phenotypically active (WPMY1-ACTB-RAB5A [4]) 0 | phenotypically active (WPMY1-CANX-COX4) 0 | phenotypically active (WPMY1-TP53BP1-CLTA) 0 | phenotypically active (WPMY1-TUBA1B-RELA) 0
active: phenotypically active (WPMY1-GM130-SQSTM1 [5]) 1
3 µM: lowest phenotypically active concentration (WPMY1-GM130-SQSTM1 [6])

Cc1nc[nH]c1C1CCN(c2nc3cccc4c3n2CCC4=O)CC1
inactive: phenotypically active (A549-ACTB-RAB5A) 0 | phenotypically active (A549-CANX-COX4) 0 | phenotypically active (A549-GM130-SQSTM1) 0 | phenotypically active (A549-TP53BP1-CLTA) 0 | phenotypically active (A549-TUBA1B-RELA) 0 | phenotypically active (HepG2-ACTB-RAB5A) 0 | phenotypically active (HepG2-CANX-COX4) 0 | phenotypically active (HepG2-GM130-SQSTM1 [2]) 0 | phenotypically active (HepG2-TUBA1B-RELA [3]) 0 | phenotypically active (WPMY1-ACTB-RAB5A [4]) 0 | phenotypically active (WPMY1-CANX-COX4) 0 | phenotypically active (WPMY1-GM130-SQSTM1 [5]) 0 | phenotypically active (WPMY1-TP53BP1-CLTA) 0 | phenotypically active (WPMY1-TUBA1B-RELA) 0
active: phenotypically active (HepG2-TP53BP1-CLTA) 1

COC(=O)[C@@H]1[C@H]2C[C@H]3c4[nH]c5ccccc5c4CCN3C[C@@H]2CC[C@@H]1O [Yohimbine hydrochloride]
inactive: phenotypically active (A549-ACTB-RAB5A) 0 | phenotypically active (A549-CANX-COX4) 0 | phenotypically active (A549-GM130-SQSTM1) 0 | phenotypically active (A549-TP53BP1-CLTA) 0 | phenotypically active (A549-TUBA1B-RELA) 0 | phenotypically active (HepG2-ACTB-RAB5A) 0 | phenotypically active (HepG2-CANX-COX4) 0 | phenotypically active (HepG2-GM130-SQSTM1 [2]) 0 | phenotypically active (HepG2-TP53BP1-CLTA) 0 | phenotypically active (HepG2-TUBA1B-RELA [3]) 0 | phenotypically active (WPMY1-ACTB-RAB5A [4]) 0 | phenotypically active (WPMY1-CANX-COX4) 0 | phenotypically active (WPMY1-TP53BP1-CLTA) 0 | phenotypically active (WPMY1-TUBA1B-RELA) 0
active: phenotypically active (WPMY1-GM130-SQSTM1 [5]) 1
9 µM: lowest phenotypically active concentration (WPMY1-GM130-SQSTM1 [6])

CNCC(O)c1ccc(OC(=O)C(C)(C)C)c(OC(=O)C(C)(C)C)c1 (stereo not drawn) [dipivefrine]
active: phenotypically active (WPMY1-GM130-SQSTM1 [5]) 1
9 µM: lowest phenotypically active concentration (WPMY1-GM130-SQSTM1 [6])
inactive: phenotypically active (A549-ACTB-RAB5A) 0 | phenotypically active (A549-CANX-COX4) 0 | phenotypically active (A549-GM130-SQSTM1) 0 | phenotypically active (A549-TP53BP1-CLTA) 0 | phenotypically active (A549-TUBA1B-RELA) 0 | phenotypically active (HepG2-ACTB-RAB5A) 0 | phenotypically active (HepG2-CANX-COX4) 0 | phenotypically active (HepG2-GM130-SQSTM1 [2]) 0 | phenotypically active (HepG2-TP53BP1-CLTA) 0 | phenotypically active (HepG2-TUBA1B-RELA [3]) 0 | phenotypically active (WPMY1-ACTB-RAB5A [4]) 0 | phenotypically active (WPMY1-CANX-COX4) 0 | phenotypically active (WPMY1-TP53BP1-CLTA) 0 | phenotypically active (WPMY1-TUBA1B-RELA) 0

CN(C)CCOC(c1ccccc1)c1ccccc1 [diphenhydramine]
9 µM: lowest phenotypically active concentration (WPMY1-ACTB-RAB5A [1]) | lowest phenotypically active concentration (WPMY1-GM130-SQSTM1 [6])
active: phenotypically active (WPMY1-ACTB-RAB5A [4]) 1 | phenotypically active (WPMY1-CANX-COX4) 1 | phenotypically active (WPMY1-GM130-SQSTM1 [5]) 1 | phenotypically active (WPMY1-TP53BP1-CLTA) 1 | phenotypically active (WPMY1-TUBA1B-RELA) 1
inactive: phenotypically active (A549-ACTB-RAB5A) 0 | phenotypically active (A549-CANX-COX4) 0 | phenotypically active (A549-GM130-SQSTM1) 0 | phenotypically active (A549-TP53BP1-CLTA) 0 | phenotypically active (A549-TUBA1B-RELA) 0 | phenotypically active (HepG2-ACTB-RAB5A) 0 | phenotypically active (HepG2-CANX-COX4) 0 | phenotypically active (HepG2-GM130-SQSTM1 [2]) 0 | phenotypically active (HepG2-TP53BP1-CLTA) 0 | phenotypically active (HepG2-TUBA1B-RELA [3]) 0

O=c1c(O)c(-c2ccc(O)c(O)c2)oc2cc(O)cc(O)c12 [Quercetin]
active: phenotypically active (WPMY1-GM130-SQSTM1 [5]) 1
inactive: phenotypically active (A549-ACTB-RAB5A) 0 | phenotypically active (A549-CANX-COX4) 0 | phenotypically active (A549-GM130-SQSTM1) 0 | phenotypically active (A549-TP53BP1-CLTA) 0 | phenotypically active (A549-TUBA1B-RELA) 0 | phenotypically active (HepG2-ACTB-RAB5A) 0 | phenotypically active (HepG2-CANX-COX4) 0 | phenotypically active (HepG2-GM130-SQSTM1 [2]) 0 | phenotypically active (HepG2-TP53BP1-CLTA) 0 | phenotypically active (HepG2-TUBA1B-RELA [3]) 0 | phenotypically active (WPMY1-ACTB-RAB5A [4]) 0 | phenotypically active (WPMY1-CANX-COX4) 0 | phenotypically active (WPMY1-TP53BP1-CLTA) 0 | phenotypically active (WPMY1-TUBA1B-RELA) 0
9 µM: lowest phenotypically active concentration (WPMY1-GM130-SQSTM1 [6])

COc1ccc(C[C@@H]2c3cc(OC)c(OC)cc3CC[N@+]2(C)CCC(=O)OCCCCCOC(=O)CC[N@@+]2(C)CCc3cc(OC)c(OC)cc3[C@H]2Cc2ccc(OC)c(OC)c2)cc1OC [Cisatracurium besylate]
9 µM: lowest phenotypically active concentration (HepG2-GM130-SQSTM1 [7]) | lowest phenotypically active concentration (WPMY1-GM130-SQSTM1 [6])
inactive: phenotypically active (A549-ACTB-RAB5A) 0 | phenotypically active (A549-CANX-COX4) 0 | phenotypically active (A549-GM130-SQSTM1) 0 | phenotypically active (A549-TP53BP1-CLTA) 0 | phenotypically active (A549-TUBA1B-RELA) 0 | phenotypically active (HepG2-ACTB-RAB5A) 0 | phenotypically active (HepG2-CANX-COX4) 0 | phenotypically active (HepG2-TP53BP1-CLTA) 0 | phenotypically active (HepG2-TUBA1B-RELA [3]) 0 | phenotypically active (WPMY1-ACTB-RAB5A [4]) 0 | phenotypically active (WPMY1-CANX-COX4) 0 | phenotypically active (WPMY1-TP53BP1-CLTA) 0 | phenotypically active (WPMY1-TUBA1B-RELA) 0
active: phenotypically active (HepG2-GM130-SQSTM1 [2]) 1 | phenotypically active (WPMY1-GM130-SQSTM1 [5]) 1

Cc1cc2c(s1)Nc1ccccc1N=C2N1CCN(C)CC1 [Olanzapine]
9 µM: lowest phenotypically active concentration (HepG2-TUBA1B-RELA [8])
active: phenotypically active (HepG2-TUBA1B-RELA [3]) 1
inactive: phenotypically active (A549-ACTB-RAB5A) 0 | phenotypically active (A549-CANX-COX4) 0 | phenotypically active (A549-GM130-SQSTM1) 0 | phenotypically active (A549-TP53BP1-CLTA) 0 | phenotypically active (A549-TUBA1B-RELA) 0 | phenotypically active (HepG2-ACTB-RAB5A) 0 | phenotypically active (HepG2-CANX-COX4) 0 | phenotypically active (HepG2-GM130-SQSTM1 [2]) 0 | phenotypically active (HepG2-TP53BP1-CLTA) 0 | phenotypically active (WPMY1-ACTB-RAB5A [4]) 0 | phenotypically active (WPMY1-CANX-COX4) 0 | phenotypically active (WPMY1-GM130-SQSTM1 [5]) 0 | phenotypically active (WPMY1-TP53BP1-CLTA) 0 | phenotypically active (WPMY1-TUBA1B-RELA) 0

NS(=O)(=O)C#Cc1ccccc1 [pifithrin-mu]
9 µM: lowest phenotypically active concentration (WPMY1-GM130-SQSTM1 [6])
inactive: phenotypically active (A549-ACTB-RAB5A) 0 | phenotypically active (A549-CANX-COX4) 0 | phenotypically active (A549-GM130-SQSTM1) 0 | phenotypically active (A549-TP53BP1-CLTA) 0 | phenotypically active (A549-TUBA1B-RELA) 0 | phenotypically active (HepG2-ACTB-RAB5A) 0 | phenotypically active (HepG2-CANX-COX4) 0 | phenotypically active (HepG2-TP53BP1-CLTA) 0 | phenotypically active (HepG2-TUBA1B-RELA [3]) 0 | phenotypically active (WPMY1-ACTB-RAB5A [4]) 0 | phenotypically active (WPMY1-CANX-COX4) 0 | phenotypically active (WPMY1-TP53BP1-CLTA) 0
active: phenotypically active (HepG2-GM130-SQSTM1 [2]) 1 | phenotypically active (WPMY1-GM130-SQSTM1 [5]) 1 | phenotypically active (WPMY1-TUBA1B-RELA) 1
3 µM: lowest phenotypically active concentration (HepG2-GM130-SQSTM1 [7])
